Calls of active or inactive are those of the source.
How the values were obtained:
[1] = test system: PRMT1 (protein arginine N-methyltransferase 1); assay: PRMT1 binders on small-molecule microarrays, primary screen, biochemical, small-molecule microarray, 635 nm fluorescence (AID 1088); details: small-molecule microarray binding, higher = more signal;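 note: binding of Prmt1 protein to compounds spotted on small-molecule microarray slides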
[2] = yeast growth modulation, basal conditions, primary screen, YJM789 clinical isolate, OD600, 24 h (AID 1089);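 note: growth of clinical yeast isolate S. cerevisiae YJM 789 seeded 1000 cells per well; test concentration not given here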; details: S. cerevisiae YJM789 growth, higher = more signal, called active from +8 up or from −8 down
[3] = fission yeast growth modulation, primary screen, strain 972, OD600, 24 h, no modulator (AID 1090);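 note: basal condition with compound alone and no growth modifier present; test concentration not given here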; details: S. pombe 972 growth, higher = more signal, called active from +8 up or from −8 down
[4] = S. cerevisiae growth modulation with rapamycin, primary screen, strain BY4716, OD600, 96 h (AID 1091); details: higher = more signal, called active from +8 up or from −8 down; note: test concentration not given here
[5] = target: Torsin-1A-interacting protein 2 (Homo sapiens) (UniProt Q8NFQ8); assay: LULL1 binders on small-molecule microarray, primary screen, cell lysate, human LULL1 lysate, 635/667 nm fluorescence (AID 1092); details: hLULL1 lysate binding, 635 nm fluorescence, higher = more signal;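 note: probe is lysate of COS7 cells overexpressing human LULL1; score merges per-feature 667 nm fluorescence with signal-to-noise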
Sequence of Torsin-1A-interacting protein 2 (Homo sapiens) (Q8NFQ8 whole entry, looked up): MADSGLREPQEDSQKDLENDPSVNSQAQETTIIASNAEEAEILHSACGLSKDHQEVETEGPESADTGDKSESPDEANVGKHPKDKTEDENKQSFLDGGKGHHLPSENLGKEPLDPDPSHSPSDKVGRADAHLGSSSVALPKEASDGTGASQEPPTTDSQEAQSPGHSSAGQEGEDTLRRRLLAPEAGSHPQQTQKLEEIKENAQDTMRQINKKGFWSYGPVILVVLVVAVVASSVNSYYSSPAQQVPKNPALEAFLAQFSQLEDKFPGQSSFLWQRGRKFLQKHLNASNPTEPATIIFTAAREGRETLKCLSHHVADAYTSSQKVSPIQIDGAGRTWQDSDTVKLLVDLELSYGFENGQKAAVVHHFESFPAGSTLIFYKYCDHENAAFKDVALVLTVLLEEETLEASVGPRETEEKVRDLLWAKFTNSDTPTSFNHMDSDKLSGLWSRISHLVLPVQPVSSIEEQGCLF

[6] = E. coli growth modulation, two-sided OD650, primary screen, E. coli filamentation project, strain DRC41, 24 h (AID 1093); details: OD650, 24 h, higher = more signal, called active from +8 up or from −8 down;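 note: MC1000 strain lacking acrAB efflux and sulA so SOS filamentation is blocked; test concentration not given here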
[7] = small-molecule microarray binders of probe aLefty2, primary screen, biochemical, biotinylated probe, 635/667 nm fluorescence (AID 1094); details: higher = more signal;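 note: score merges spot fluorescence near 667 nm with spot signal-to-noise ratio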
[8] = test system: Noggin (protein binding on small-molecule microarray); assay: Noggin binders on small-molecule microarray, primary screen, biochemical, 635/667 nm fluorescence (AID 1095); details: 635 nm fluorescence, higher = more signal;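 note: score merges 667 nm feature fluorescence with signal to noise over triplicate slides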
[9] = target: Neurogenic locus notch homolog protein 3 (Homo sapiens) (UniProt Q9UM47); assay: NOTCH3 binders on small-molecule microarray, primary screen, biochemical, 635/667 nm fluorescence (AID 1096); details: NOTCH3 binding, 635 nm fluorescence, higher = more signal
Sequence of Neurogenic locus notch homolog protein 3 (Homo sapiens) (Q9UM47 whole entry, looked up): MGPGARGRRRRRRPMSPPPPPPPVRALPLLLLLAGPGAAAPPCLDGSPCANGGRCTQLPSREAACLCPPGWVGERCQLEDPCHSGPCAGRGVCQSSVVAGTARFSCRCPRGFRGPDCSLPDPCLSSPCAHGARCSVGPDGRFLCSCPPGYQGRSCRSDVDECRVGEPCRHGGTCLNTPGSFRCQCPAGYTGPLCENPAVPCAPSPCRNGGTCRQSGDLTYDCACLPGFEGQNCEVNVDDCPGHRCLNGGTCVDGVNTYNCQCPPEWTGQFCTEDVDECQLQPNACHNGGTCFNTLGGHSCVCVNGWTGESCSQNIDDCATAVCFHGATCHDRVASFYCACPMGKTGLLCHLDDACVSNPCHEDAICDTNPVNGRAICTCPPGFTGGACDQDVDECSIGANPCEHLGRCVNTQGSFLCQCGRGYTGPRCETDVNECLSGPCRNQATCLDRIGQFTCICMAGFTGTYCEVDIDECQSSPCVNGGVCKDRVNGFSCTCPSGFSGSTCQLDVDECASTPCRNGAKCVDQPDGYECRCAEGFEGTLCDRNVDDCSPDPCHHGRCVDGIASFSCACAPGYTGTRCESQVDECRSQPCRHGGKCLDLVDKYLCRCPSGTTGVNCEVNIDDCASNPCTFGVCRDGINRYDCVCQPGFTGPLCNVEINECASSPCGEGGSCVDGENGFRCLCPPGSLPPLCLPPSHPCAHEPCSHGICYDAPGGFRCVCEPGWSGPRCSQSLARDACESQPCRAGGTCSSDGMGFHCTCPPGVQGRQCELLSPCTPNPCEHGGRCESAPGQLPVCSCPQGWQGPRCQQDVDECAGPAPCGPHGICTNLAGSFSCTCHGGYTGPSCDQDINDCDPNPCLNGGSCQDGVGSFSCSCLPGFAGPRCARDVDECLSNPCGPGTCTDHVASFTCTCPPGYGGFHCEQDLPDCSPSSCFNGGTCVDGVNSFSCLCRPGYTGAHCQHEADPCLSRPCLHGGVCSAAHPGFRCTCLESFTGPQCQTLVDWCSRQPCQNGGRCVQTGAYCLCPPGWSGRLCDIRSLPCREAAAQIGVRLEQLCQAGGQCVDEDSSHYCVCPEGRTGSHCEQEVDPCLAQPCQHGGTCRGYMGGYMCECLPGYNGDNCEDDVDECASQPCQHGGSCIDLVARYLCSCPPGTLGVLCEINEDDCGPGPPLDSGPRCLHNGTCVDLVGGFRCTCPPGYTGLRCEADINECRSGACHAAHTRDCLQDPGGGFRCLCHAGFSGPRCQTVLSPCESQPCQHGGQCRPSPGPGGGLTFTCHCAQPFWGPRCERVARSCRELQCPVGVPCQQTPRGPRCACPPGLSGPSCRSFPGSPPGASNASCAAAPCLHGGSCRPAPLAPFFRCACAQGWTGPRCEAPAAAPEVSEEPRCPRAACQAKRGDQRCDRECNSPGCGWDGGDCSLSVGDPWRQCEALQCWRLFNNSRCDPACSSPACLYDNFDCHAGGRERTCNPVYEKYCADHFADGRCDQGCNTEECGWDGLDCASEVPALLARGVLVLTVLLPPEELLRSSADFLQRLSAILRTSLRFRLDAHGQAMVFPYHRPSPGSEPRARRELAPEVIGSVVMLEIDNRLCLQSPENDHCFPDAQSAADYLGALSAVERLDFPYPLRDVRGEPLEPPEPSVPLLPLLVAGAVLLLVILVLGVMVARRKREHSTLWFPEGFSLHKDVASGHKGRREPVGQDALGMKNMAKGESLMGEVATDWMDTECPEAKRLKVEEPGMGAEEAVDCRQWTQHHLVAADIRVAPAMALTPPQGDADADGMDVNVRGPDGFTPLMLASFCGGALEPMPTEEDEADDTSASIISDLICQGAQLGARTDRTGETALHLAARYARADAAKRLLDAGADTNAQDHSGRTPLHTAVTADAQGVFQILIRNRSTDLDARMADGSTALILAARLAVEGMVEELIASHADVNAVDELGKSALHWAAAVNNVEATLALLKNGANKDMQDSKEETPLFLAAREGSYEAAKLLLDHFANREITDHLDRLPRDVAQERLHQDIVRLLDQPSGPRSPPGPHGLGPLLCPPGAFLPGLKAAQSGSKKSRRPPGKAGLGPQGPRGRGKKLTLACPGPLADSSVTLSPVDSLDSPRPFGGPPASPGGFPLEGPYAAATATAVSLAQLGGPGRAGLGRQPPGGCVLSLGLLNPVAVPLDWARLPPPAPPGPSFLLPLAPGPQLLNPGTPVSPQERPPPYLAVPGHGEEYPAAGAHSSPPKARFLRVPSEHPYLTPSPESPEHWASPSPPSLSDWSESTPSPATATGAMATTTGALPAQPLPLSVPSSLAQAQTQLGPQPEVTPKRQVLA

[10] = small-molecule microarray binders of probe aEGFR, primary screen, biochemical, biotinylated probe, 635/667 nm fluorescence (AID 1097); details: higher = more signal;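 note: probe is a biotinylated anti-EGFR antibody binding compounds printed on slides; score combines fluorescence near 667 nm and signal to noise of each spot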

SMILES | composite z-score [1] | z-score [2] | z-score [3] | z-score [4] | composite z-score [5] | z-score [6] | composite z-score [7] | composite z-score [8] | composite z-score [9] | composite z-score [10]
CCCCC(O)C1C=CC2C(=O)N(C)C(=O)C2N1N1CCCCC1 (stereo not given) | 0.506 | 0.882 (inactive) | 1.05 (inactive) | 1.97 (inactive) | 2.84 | -1.1 (inactive) | 0.365 | 0.277 | 0.967 | 0.197
Cc1ccc(S[C@]2(C(=O)NCC(C)C)CC(=O)N(Cc3cc(C(F)(F)F)cc(C(F)(F)F)c3)[C@@H]2c2ccc(CO)cc2)cc1 | 0.407 | -0.463 (inactive) | -0.924 (inactive) | -0.429 (inactive) | 0.472 | -0.869 (inactive) | 0.522 | -0.671 | -0.643 | -0.073
COc1cc2c(cc1O)C(c1cccs1)N(Cc1ccc([N+](=O)[O-])o1)CC2 (stereo not given) | 0.298 | -2.77 (inactive) | -4.47 (inactive) | -2.27 (inactive) | 1.02 | -0.73 (inactive) | 0.156 | -0.419 | 0.32 | -0.0859
C=C(CCCC)C(=O)CC[C@@H](OC(C)=O)c1ccc(CO)o1 | 1.54 | -4.06 (inactive) | -15.4 (active) | -2.36 (inactive) | -0.0891 | 0.246 (inactive) | -0.241 | 1.52 | 0.582 | -0.162
COC(=O)C[C@H]1O[C@@H](CCc2ccccc2)[C@@H](C)[C@@H]1[Si](C)(C)c1ccc(OC)cc1 | -0.604 | 0.425 (inactive) | -0.412 (inactive) | 0.797 (inactive) | -0.722 | -0.67 (inactive) | -0.253 | -0.263 | -0.311 | -0.206
COCCOC(=O)N1C(=O)[C@@]2(c3ccccc31)[C@H](C(=O)N1CCCCCCC1)[C@H]1C(=O)O[C@H](c3ccccc3)[C@H](c3ccccc3)N1[C@@H]2c1ccc(OCCO)cc1 | 1.54 | 1.9 (inactive) | 1.62 (inactive) | 4.28 (inactive) | 4.99 | -0.348 (inactive) | 1.98 | 2.22 | 1 | 1.38
CC(=O)n1cc(C(O)C2C=CC3C(=O)NC(=O)C3N2Nc2ccccn2)c2ccccc21 (stereo not given) | 0.553 | 0.505 (inactive) | 0.777 (inactive) | 0.171 (inactive) | 0.134 | -0.965 (inactive) | -0.0594 | 0.187 | 0.375 | -0.0084
O=C(NC1CC1)[C@@H]1c2ccccc2C(=O)N(C2Cc3ccccc3C2)[C@H]1c1ccc(CO)cc1 | 1.44 | -0.0411 (inactive) | 0.682 (inactive) | -0.514 (inactive) | 3.1 | 0.628 (inactive) | -0.0441 | 0.976 | 0.722 | -0.16
COC(=O)[C@@]1(Cc2ccc(F)cc2)[C@H]2c3cc(C(=O)N(C)C)n(Cc4cc(C)n(C)n4)c3C[C@H]2CN1C(=O)c1ccccc1 | 1.02 | 0.619 (inactive) | 0.456 (inactive) | -0.109 (inactive) | 3.09 | -0.38 (inactive) | 0.629 | -0.421 | 1.01 | 0.14
O=C1NC(=O)C2C1C=CC(C(O)c1ccc(I)cc1)N2Nc1ccc(Cl)cc1Cl (stereo not given) | 0.265 | -9.39 (active) | -5.52 (inactive) | -0.806 (inactive) | 2.64 | -1.3 (inactive) | 0.162 | -0.0422 | 0.925 | -0.0953
CC(=O)Nc1cc(Br)ccc1C(=O)NCc1ccccc1 | 0.717 | -1.76 (inactive) | -6.28 (inactive) | -1.98 (inactive) | 2.06 | 0.0591 (inactive) | -0.0778 | -0.0557 | 0.199 | -0.111
CCOC(=O)[C@H]1C/C=C/C[C@H](C(=O)OCC)C(=O)O[C@H]2[C@@H](OC)O[C@H](CO)[C@@H](OC(=O)c3ccc(Br)cc3)[C@@H]2OC1=O | 0.419 | -0.436 (inactive) | -0.316 (inactive) | 2.17 (inactive) | 0.796 | -0.67 (inactive) | -0.0653 | 0.197 | 0.415 | -0.116
O=c1cccc(-c2ccccc2Cl)o1 | 0.023 | -0.871 (inactive) | -0.463 (inactive) | 2.12 (inactive) | 0.551 | -0.252 (inactive) | -0.127 | 0.466 | -0.691 | -0.139
COC(=O)[C@H](Cc1ccccc1)N[C@H](/C=C/C1CC1)[C@@H](O)Cc1ccccc1 | -0.108 | -1.56 (inactive) | -5.75 (inactive) | -0.751 (inactive) | -0.316 | 1.04 (inactive) | -0.279 | 0.195 | -0.469 | -0.178
NC(=O)[C@@]1(Cc2ccccc2)N=C(c2ccc(OCCCO)cc2)O[C@H]1c1ccccc1 | 0.439 | 3.21 (inactive) | 1.04 (inactive) | -0.0393 (inactive) | 2.41 | 1.95 (inactive) | 0.0694 | 0.0537 | -0.0043 | -0.0996
